# Reference: PubChem BioAssay (NCATS)
# Inconclusive results are not listed. A call without a number means that no potency is given here. A number with no mark means an inactive call. The source made the active and inactive calls. Calls follow the shape of the dose curve; as a rule, active = well fitted inhibition curve with a large enough effect; inconclusive = small, poorly fitted or top-dose-only effect; inactive = flat fitted curve, though single readings scatter.
# Experiments:
# PC26 = assay: qHTS profiling for inhibitors of Plasmodium falciparum proliferation (AID 504749); also: potency is read from the fitted curve at half-maximal effect; conditions: P. falciparum in erythrocytes, SYBR Green DNA, 72 h; series mostly up to 28.7 µM
# Method in brief: (§1)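 In a 72 h erythrocytic culture (37 C, humidified, 5% CO2) at 2.5% hematocrit and 0.3% starting parasitemia, compounds were tested; SYBR Green I in detergent lysis buffer stained parasite DNA overnight.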
# PC49 = assay: as above; conditions: P. falciparum in erythrocytes, SYBR Green DNA, 72 h; series mostly up to 28.7 µM
# Method in brief: as §1
# SC27B = assay: as above; conditions: P. falciparum in erythrocytes, SYBR Green DNA, 72 h; series mostly up to 28.7 µM
# Method in brief: as §1
# TAB109 = assay: as above; conditions: P. falciparum in erythrocytes, SYBR Green DNA, 72 h; series mostly up to 28.7 µM
# Method in brief: as §1
# TAB113 = assay: as above; conditions: P. falciparum in erythrocytes, SYBR Green DNA, 72 h; series mostly up to 28.7 µM
# Method in brief: as §1
# TAB165 = assay: as above; conditions: P. falciparum in erythrocytes, SYBR Green DNA, 72 h; series mostly up to 28.7 µM
# Method in brief: as §1
# W2 = assay: as above; conditions: P. falciparum in erythrocytes, SYBR Green DNA, 72 h; series mostly up to 28.7 µM
# Method in brief: as §1
# KB-3-1 = assay: Cytotoxic Profiling of Annotated Libraries Using Quantitative High-Throughput Screening (AID 1296008); conditions: Five cell lines viability, CellTiter-Glo ATP luminescence, 48-72 h; max response: stronger effect = lower value
# Method in brief: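 Cytotoxicity was measured as CellTiter-Glo ATP luminescence, read after 10 min at room temperature. Compound treatment of the cells lasted 48 or 72 hr at 37 degrees Celsius in a qHTS format.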
# Also: nearly all actives have a fitted effect of over 60% in size.
Structure (SMILES),Potency (PC26),Potency (PC49),Potency (SC27B),Potency (TAB109),Potency (TAB113),Potency (TAB165),Potency (W2),max response (KB-3-1) [%]
COC1=C(OC)C(=O)C(C/C=C(\C)CC/C=C(\C)CC/C=C(\C)CC/C=C(\C)CC/C=C(\C)CC/C=C(\C)CC/C=C(\C)CC/C=C(\C)CC/C=C(\C)CCC=C(C)C)=C(C)C1=O,inactive,inactive,inactive,inactive,inactive,inactive,inactive,-15.4
OB(O)O,inactive,inactive,inactive,inactive,inactive,inactive,inactive,-9
CC(C)(C)CC(C)(C)c1cc(Cc2cc(C(C)(C)CC(C)(C)C)cc(-n3nc4ccccc4n3)c2O)c(O)c(-n2nc3ccccc3n2)c1,inactive,inactive,inactive,inactive,inactive,inactive,inactive,-2.05
Nc1nc(=O)n([C@@H]2CS[C@H](CO)O2)cc1F,inactive,inactive,inactive,inactive,inactive,inactive,inactive,6.08
OC[C@H]1O[C@@H]2O[C@H]3[C@H](O)[C@@H](O)[C@@H](O[C@H]4[C@H](O)[C@@H](O)[C@@H](O[C@H]5[C@H](O)[C@@H](O)[C@@H](O[C@H]6[C@H](O)[C@@H](O)[C@@H](O[C@H]7[C@H](O)[C@@H](O)[C@@H](O[C@H]1[C@H](O)[C@H]2O)O[C@@H]7CO)O[C@@H]6CO)O[C@@H]5CO)O[C@@H]4CO)O[C@@H]3CO,inactive,inactive,inactive,inactive,inactive,inactive,inactive,3.87
O=P(O)(O)OC[C@H]1O[C@](O)(COP(=O)(O)O)[C@@H](O)[C@@H]1O,inactive,inactive,inactive,inactive,inactive,inactive,inactive,1.63
O=C(O)c1ccc(OCCn2ccnc2)cc1,inactive,inactive,inactive,inactive,inactive,inactive,inactive,6.76
FC(F)(F)C(F)(F)C(F)(F)C(F)(F)C(F)(F)C(F)(F)F,inactive,inactive,inactive,inactive,inactive,inactive,inactive,6.4
O=S(=O)(O)CC(S)CS (stereo not drawn),inactive,inactive,inactive,inactive,inactive,inactive,inactive,3.44
COc1cc(C)c(/C=C/C(C)=C/C=C/C(C)=C/C(=O)O)c(C)c1C,inactive,inactive,inactive,inactive,inactive,inactive,inactive,-4.57
CCOC(=O)Cc1ccc(-c2ccccc2)cc1,inactive,inactive,inactive,inactive,inactive,inactive,inactive,6.55
CC(C)CCC[C@@H](C)[C@H]1CC[C@H]2[C@@H]3CC[C@@H]4C[C@H](O)CC[C@]4(C)[C@H]3CC[C@]12C,inactive,inactive,inactive,inactive,inactive,inactive,inactive,-12.6
[O-][N+](=Nc1ccccc1)c1ccccc1,inactive,inactive,inactive,inactive,inactive,inactive,inactive,-7.74
Nc1nccs1,inactive,inactive,inactive,inactive,inactive,inactive,inactive,-12.3
CCC(O)c1ccccc1 (stereo not drawn),inactive,inactive,inactive,inactive,inactive,inactive,inactive,7.91
C=CC[C@@H]1/C=C(\C)C[C@H](C)C[C@H](OC)[C@H]2O[C@@](O)(C(=O)C(=O)N3CCCC[C@H]3C(=O)O[C@H](/C(C)=C/[C@@H]3CC[C@@H](O)[C@H](OC)C3)[C@H](C)[C@@H](O)CC1=O)[C@H](C)C[C@@H]2OC,1.69 µM (active),2 µM (active),1.78 µM (active),2 µM (active),1.78 µM (active),1.41 µM (active),0.338 µM (active),2.3
[O]=[Bi][O]C(=O)[O][Bi]=[O],inactive,inactive,inactive,inactive,inactive,inactive,inactive,-15.6
Cc1ncc(C[n+]2csc(CCOP(=O)(O)O)c2C)c(N)n1,inactive,inactive,inactive,inactive,inactive,inactive,inactive,-2.14
O=C(O)[C@H]1C(=CCO)O[C@H]2CC(=O)N12,inactive,inactive,inactive,inactive,inactive,inactive,inactive,8.73
O=C(NNCNNC(=O)c1ccncc1)c1ccncc1,inactive,inactive,inactive,inactive,inactive,inactive,inactive,1.42
Cc1cccc(C)c1NC(=O)NC1=CCCN1C,inactive,inactive,inactive,inactive,inactive,inactive,inactive,-2.58
CN1C(=O)OC(C)(C)C1=O,inactive,inactive,inactive,inactive,inactive,inactive,inactive,3.96
COc1ccc(C(=O)CCC(=O)O)c2ccccc12,inactive,inactive,inactive,inactive,inactive,inactive,inactive,-0.566

Structure (SMILES),Potency (PC26),Potency (PC49),Potency (SC27B),Potency (TAB109),Potency (TAB113),Potency (TAB165),Potency (W2),max response (KB-3-1) [%]
O=C(O)COc1ccccc1/C=N/NC(=O)c1ccncc1,inactive,inactive,inactive,inactive,inactive,inactive,inactive,4.6
CCN(CC)CCOc1ccc2nc(N(C)C)sc2c1,inactive,inactive,inactive,inactive,inactive,inactive,inactive,-23.9
CCCCCCCCCCCCCCCCCC(=O)OCC(C)O (stereo not drawn),inactive,inactive,inactive,inactive,inactive,inactive,inactive,-14.3
CN(CCO)CC(O)Cn1cnc2c1c(=O)n(C)c(=O)n2C (stereo not drawn) (tested in a mixture with another compound),inactive,inactive,inactive,inactive,inactive,inactive,inactive,-4.03
COc1ccc(-c2noc(CC(=O)O)c2-c2ccc(OC)cc2)cc1,inactive,inactive,inactive,inactive,inactive,inactive,inactive,2.01
CCCCC[C@H](O)/C=C/[C@@H]1[C@H]2C/C(=C/CCCC(=O)O)O[C@H]2C[C@H]1O,inactive,inactive,inactive,inactive,inactive,inactive,inactive,11.9
CC1=C(/C=C/C(C)=C/C=C/C(C)=C/C(=O)Oc2c(C)c(C)c3c(c2C)CC[C@@](C)(CCC[C@H](C)CCC[C@H](C)CCCC(C)C)O3)C(C)(C)CCC1,inactive,inactive,inactive,inactive,inactive,inactive,inactive,-1.1
CC1=CCC2CC1C2(C)C (stereo not drawn),inactive,inactive,inactive,inactive,inactive,inactive,inactive,16.6
Cc1ncc(C[n+]2csc(CCO)c2C)c(N)n1,inactive,inactive,inactive,inactive,inactive,inactive,inactive,-14.6
CCCCCCCCCCCC(=O)OCC(O)CO (stereo not drawn),inactive,inactive,inactive,inactive,inactive,inactive,inactive,4.65
CCCc1nc(C(C)(C)O)c(C(=O)OCc2oc(=O)oc2C)n1Cc1ccc(-c2ccccc2-c2nn[nH]n2)cc1,inactive,inactive,inactive,inactive,inactive,inactive,inactive,-0.562
CC1CCC(NC(=O)N(CCCl)N=O)CC1 (stereo not drawn),inactive,inactive,inactive,inactive,inactive,inactive,10.7 µM (active),8.06
Oc1ccc(Cl)c2c1CCC2,inactive,inactive,inactive,inactive,inactive,inactive,inactive,-14.4
CCN(CC)CCOC(=O)c1cccnc1,inactive,inactive,inactive,inactive,inactive,inactive,inactive,21.6
CC1=CC(=O)NS(=O)(=O)O1,inactive,inactive,inactive,inactive,inactive,inactive,inactive,-8.51
COc1ccc(/C=C/C(=O)OCCC(C)C)cc1,inactive,inactive,inactive,inactive,inactive,inactive,inactive,-0.838
NCC[C@H](O)C(=O)N[C@@H]1C[C@H](N)[C@@H](O[C@H]2O[C@H](CN)[C@@H](O)[C@H](O)[C@H]2O)[C@H](O)[C@H]1O[C@H]1O[C@H](CO)[C@@H](O)[C@H](N)[C@H]1O,inactive,inactive,inactive,inactive,inactive,inactive,inactive,3.67
COc1ccc(C(=O)c2ccc(C)cc2)c(O)c1,inactive,inactive,inactive,inactive,inactive,inactive,inactive,4.04
O=C1[O][Bi][O]c2ccccc21,inactive,inactive,inactive,inactive,inactive,inactive,inactive,-7.6
N[C@H](CC(=O)O)C(=O)O,inactive,inactive,inactive,inactive,inactive,inactive,inactive,11.5
CC(=O)NCCCS(=O)(=O)O,inactive,inactive,inactive,inactive,inactive,inactive,inactive,14.2
O=C(/C=C/c1cccc(F)c1)NC1CC1,inactive,inactive,inactive,inactive,inactive,inactive,inactive,-16.5
C[C@H](O)CN(C)C,inactive,inactive,inactive,inactive,inactive,inactive,inactive,10.7
